# In PubChem BioAssay (EPA / NIEHS):
# Results filed as inconclusive are left out. Active and inactive are the calls of the source. Rule for the calls: active = hit-call score of the fitted dose curve at least 0.9, where 1 is the maximum; inconclusive = response in the unintended direction; inactive = score below 0.9.
# Key:
# [1] = molecular target: human MET Proto-Oncogene, Receptor Tyrosine Kinase (MET), MET (gene 4233) (UniProt P08581); assay: NVS_ENZ_hMet: NovaScreen (NVS) Enzymatic Assay for human MET Proto-Oncogene, Receptor Tyrosine Kinase (MET) (AID 2283180)
# How it was run: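 Cell-free MET kinase assay using recombinant protein and fluorescent substrate, with mobility-shift separation; read 1 h after dosing. Primary duplicate at 25 uM; actives in singleton concentration-response to 50 uM maximum. Signal loss versus DMSO.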
# [2] = molecular target: rat Monoamine Oxidase, MAO-B, Peripheral (MAOBP), Maob (gene 25750) (UniProt P19643); assay: NVS_ENZ_rMAOBP: NovaScreen (NVS) Enzymatic Assay for rat Monoamine Oxidase, MAO-B, Peripheral (MAOBP) (AID 2283242)
# [3] = molecular target: rat Oxytocin Receptor (OXT), Oxtr (gene 25342) (UniProt P70536); assay: NVS_GPCR_rOXT: NovaScreen (NVS) G Protein-Coupled Receptor Assay for rat Oxytocin Receptor (OXT) (AID 2283330)
# How it was run: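 Radioligand displacement on rat uterine membranes, 1 h incubation, filter-based scintillation counting. Chemicals were screened in duplicate at 25 uM, and those passing threshold were retested in concentration-response up to 50 uM. Loss of binding was fitted versus DMSO.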
# [4] = molecular target: human Ephrin type-A Receptor 2 (EphA2), EPHA2 (gene 1969) (UniProt P29317); assay: NVS_ENZ_hEphA2: NovaScreen (NVS) Enzymatic Assay for human Ephrin type-A Receptor 2 (EphA2) (AID 2283155)
# How it was run: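 Cell-free recombinant EphA2 kinase with specific substrate, 1 h, fluorescence with electrophoretic mobility-shift separation of substrate and product. Primary screen at 25 uM in duplicate; hits retested in singleton concentration-response up to 50 uM, referenced to DMSO.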
# [5] = molecular target: Norway rat Vesicular Monoamine Transporter (VMAT2), neurotransmitter transporter, Slc18a2 (gene 25549) (UniProt Q01827); assay: NVS_TR_rVMAT2: NovaScreen (NVS) Transporter Assay for Norway rat Vesicular Monoamine Transporter (VMAT2), neurotransmitter transporter (AID 2283376);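 note: actives lower the bound radioligand signal below the DMSO level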
# How it was run: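 Radioligand displacement binding on rat forebrain tissue preparation, filter-based scintillation read-out 1 hour after dosing. Primary screen in duplicate at 25 uM, then concentration series for actives; loss of signal versus DMSO.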
# [6] = molecular target: human Aurora Kinase A - serine/threonine-protein Kinase 6 (AurA), AURKA (gene 6790) (UniProt O14965); assay: NVS_ENZ_hAurA: NovaScreen (NVS) Enzymatic Assay for human Aurora Kinase A - serine/threonine-protein Kinase 6 (AurA) (AID 2283142)
# How it was run: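 Cell-free enzymatic assay with human Aurora A, 1 hour after dosing. Fluorescent substrate turnover detected after electrophoretic mobility shift separation of substrate and product. Screened at 25 uM, actives retested in concentration-response up to 50 uM.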
# [7] = molecular target: human Caspase 2 (CASP2), CASP2 (gene 835) (UniProt P42575); assay: NVS_ENZ_hCASP2: NovaScreen (NVS) Enzymatic Assay for human Caspase 2 (CASP2) (AID 2283135)
# How it was run: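 E. coli-expressed enzyme in a cell-free protease assay, fluorescence read 1 h after dosing. Compounds at 25 uM in duplicate, with concentration-response up to 50 uM for hits; loss of signal against DMSO baseline.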
# Chain of human MET Proto-Oncogene, Receptor Tyrosine Kinase (MET), MET (gene 4233) (P08581 whole entry, looked up): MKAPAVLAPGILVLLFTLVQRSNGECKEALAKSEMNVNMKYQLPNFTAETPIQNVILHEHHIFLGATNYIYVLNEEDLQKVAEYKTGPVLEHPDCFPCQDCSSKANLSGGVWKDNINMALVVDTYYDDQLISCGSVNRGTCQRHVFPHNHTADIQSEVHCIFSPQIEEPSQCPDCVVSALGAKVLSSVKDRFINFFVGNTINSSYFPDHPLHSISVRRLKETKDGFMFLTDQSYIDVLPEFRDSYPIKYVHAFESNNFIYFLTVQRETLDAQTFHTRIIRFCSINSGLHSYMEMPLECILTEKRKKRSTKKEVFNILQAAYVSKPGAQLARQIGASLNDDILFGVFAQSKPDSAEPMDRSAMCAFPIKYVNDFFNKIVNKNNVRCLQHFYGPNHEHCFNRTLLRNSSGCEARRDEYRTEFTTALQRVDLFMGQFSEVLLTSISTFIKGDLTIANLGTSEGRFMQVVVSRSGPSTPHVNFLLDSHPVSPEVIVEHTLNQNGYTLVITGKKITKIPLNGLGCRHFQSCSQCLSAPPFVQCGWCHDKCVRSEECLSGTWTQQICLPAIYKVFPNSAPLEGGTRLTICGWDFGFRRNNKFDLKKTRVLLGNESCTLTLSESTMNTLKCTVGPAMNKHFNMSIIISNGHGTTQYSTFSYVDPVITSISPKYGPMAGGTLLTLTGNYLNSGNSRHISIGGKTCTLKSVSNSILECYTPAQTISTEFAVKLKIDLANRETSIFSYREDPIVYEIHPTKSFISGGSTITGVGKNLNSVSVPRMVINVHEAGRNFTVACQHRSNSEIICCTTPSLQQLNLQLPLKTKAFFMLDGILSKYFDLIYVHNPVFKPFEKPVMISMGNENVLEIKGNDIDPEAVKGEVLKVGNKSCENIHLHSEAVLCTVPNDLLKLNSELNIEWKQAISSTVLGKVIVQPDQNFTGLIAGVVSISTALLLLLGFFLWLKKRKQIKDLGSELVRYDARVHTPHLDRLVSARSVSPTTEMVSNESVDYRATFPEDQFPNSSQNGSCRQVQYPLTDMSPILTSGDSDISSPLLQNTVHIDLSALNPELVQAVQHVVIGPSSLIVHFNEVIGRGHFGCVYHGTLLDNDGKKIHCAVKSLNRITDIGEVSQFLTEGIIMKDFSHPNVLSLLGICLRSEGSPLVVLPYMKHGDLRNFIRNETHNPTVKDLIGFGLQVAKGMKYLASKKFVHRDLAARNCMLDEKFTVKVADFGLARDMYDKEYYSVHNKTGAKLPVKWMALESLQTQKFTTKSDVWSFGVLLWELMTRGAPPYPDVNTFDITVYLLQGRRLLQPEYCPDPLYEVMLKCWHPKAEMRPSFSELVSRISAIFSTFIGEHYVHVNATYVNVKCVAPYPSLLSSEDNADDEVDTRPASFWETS
# Chain of human Aurora Kinase A - serine/threonine-protein Kinase 6 (AurA), AURKA (gene 6790) (O14965 whole entry, looked up): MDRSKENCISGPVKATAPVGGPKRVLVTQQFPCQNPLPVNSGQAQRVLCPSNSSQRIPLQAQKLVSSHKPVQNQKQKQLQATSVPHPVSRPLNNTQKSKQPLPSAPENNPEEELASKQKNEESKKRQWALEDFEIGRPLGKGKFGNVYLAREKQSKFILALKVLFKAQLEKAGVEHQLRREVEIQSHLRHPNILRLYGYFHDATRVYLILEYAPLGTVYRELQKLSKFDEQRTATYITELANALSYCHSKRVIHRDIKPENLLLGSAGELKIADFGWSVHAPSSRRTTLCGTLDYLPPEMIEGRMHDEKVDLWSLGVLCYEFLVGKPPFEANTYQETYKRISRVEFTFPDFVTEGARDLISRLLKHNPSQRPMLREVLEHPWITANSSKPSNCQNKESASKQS
# Chain of human Ephrin type-A Receptor 2 (EphA2), EPHA2 (gene 1969) (P29317 whole entry, looked up): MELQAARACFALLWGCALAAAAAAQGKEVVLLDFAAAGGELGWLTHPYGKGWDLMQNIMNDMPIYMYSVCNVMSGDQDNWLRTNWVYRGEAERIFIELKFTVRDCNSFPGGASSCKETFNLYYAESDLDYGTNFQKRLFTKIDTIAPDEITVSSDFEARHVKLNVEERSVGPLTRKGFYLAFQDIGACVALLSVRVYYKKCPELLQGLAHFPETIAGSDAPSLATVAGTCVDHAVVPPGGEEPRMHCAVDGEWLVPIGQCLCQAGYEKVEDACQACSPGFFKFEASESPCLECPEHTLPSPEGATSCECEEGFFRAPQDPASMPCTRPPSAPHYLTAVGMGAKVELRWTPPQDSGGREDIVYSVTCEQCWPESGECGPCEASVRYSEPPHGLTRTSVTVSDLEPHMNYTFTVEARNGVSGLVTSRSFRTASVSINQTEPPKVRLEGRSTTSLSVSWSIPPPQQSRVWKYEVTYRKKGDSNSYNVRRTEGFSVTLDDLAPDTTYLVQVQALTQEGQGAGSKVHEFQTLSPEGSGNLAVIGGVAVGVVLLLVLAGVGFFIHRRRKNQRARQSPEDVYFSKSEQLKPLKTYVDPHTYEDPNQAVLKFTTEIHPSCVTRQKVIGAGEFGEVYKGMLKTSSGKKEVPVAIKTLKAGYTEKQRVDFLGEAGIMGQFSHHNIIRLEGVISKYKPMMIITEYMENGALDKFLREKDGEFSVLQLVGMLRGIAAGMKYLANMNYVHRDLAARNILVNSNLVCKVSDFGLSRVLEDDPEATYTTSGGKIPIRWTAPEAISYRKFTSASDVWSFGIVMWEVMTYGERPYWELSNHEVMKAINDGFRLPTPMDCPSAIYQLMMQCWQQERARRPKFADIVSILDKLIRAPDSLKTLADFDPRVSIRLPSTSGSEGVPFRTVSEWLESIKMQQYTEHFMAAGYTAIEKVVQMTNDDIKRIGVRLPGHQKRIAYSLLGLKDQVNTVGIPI
# Chain of rat Monoamine Oxidase, MAO-B, Peripheral (MAOBP), Maob (gene 25750) (P19643 whole entry, looked up): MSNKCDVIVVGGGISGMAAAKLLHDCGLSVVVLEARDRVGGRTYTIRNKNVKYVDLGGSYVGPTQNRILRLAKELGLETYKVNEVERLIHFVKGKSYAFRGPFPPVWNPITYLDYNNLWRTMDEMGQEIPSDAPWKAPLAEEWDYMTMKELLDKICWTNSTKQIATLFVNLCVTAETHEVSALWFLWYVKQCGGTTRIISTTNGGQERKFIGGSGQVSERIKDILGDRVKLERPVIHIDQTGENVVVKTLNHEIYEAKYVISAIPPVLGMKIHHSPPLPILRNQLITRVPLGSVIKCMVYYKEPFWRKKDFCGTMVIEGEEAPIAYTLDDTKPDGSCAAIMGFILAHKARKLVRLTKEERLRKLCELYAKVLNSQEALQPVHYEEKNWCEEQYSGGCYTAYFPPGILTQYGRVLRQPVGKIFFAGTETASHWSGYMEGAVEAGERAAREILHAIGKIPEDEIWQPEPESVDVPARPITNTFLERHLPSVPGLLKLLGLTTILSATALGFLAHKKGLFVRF
# Chain of human Caspase 2 (CASP2), CASP2 (gene 835) (P42575 whole entry, looked up): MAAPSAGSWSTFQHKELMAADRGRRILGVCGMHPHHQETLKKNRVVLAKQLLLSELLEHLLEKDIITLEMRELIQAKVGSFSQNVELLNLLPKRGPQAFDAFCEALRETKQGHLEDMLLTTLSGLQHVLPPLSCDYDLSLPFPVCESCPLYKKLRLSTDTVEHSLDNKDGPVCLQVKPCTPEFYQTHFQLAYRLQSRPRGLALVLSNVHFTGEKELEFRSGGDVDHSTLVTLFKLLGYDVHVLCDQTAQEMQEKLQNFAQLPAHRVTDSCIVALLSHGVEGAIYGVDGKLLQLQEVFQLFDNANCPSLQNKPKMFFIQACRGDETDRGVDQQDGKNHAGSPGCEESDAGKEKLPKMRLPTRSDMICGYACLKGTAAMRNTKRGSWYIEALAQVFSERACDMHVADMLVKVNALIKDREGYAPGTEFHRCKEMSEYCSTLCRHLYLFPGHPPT
# Chain of rat Oxytocin Receptor (OXT), Oxtr (gene 25342) (P70536 whole entry, looked up): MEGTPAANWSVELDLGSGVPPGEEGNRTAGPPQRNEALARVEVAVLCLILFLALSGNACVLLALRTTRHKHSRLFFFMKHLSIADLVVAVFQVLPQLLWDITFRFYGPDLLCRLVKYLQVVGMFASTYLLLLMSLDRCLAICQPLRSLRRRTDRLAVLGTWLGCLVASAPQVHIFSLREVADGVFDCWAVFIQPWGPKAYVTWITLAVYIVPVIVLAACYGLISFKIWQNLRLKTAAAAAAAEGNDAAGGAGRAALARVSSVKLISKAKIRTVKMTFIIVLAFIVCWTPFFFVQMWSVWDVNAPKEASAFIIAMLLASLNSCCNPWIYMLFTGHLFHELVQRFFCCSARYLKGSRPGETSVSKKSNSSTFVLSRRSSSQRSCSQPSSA
# Chain of Norway rat Vesicular Monoamine Transporter (VMAT2), neurotransmitter transporter, Slc18a2 (gene 25549) (Q01827 whole entry, looked up): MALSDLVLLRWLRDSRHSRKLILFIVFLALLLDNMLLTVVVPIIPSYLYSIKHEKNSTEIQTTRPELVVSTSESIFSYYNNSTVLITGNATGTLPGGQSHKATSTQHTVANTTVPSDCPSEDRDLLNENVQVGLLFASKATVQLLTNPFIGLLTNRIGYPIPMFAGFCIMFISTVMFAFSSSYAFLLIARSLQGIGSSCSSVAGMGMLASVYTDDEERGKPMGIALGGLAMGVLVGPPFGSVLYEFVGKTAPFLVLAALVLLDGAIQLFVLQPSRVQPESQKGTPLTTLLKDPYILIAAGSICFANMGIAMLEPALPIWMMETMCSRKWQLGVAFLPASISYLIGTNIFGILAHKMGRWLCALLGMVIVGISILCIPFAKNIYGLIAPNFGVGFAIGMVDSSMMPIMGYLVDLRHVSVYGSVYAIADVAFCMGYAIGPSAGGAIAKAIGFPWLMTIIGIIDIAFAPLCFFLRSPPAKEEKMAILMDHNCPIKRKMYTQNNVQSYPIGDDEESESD
structure (smiles),measurement,setting,value
COc1ccc(S(=O)(=O)N2C(=O)[C@@](c3ccccc3OC)(N3C[C@H](O)C[C@H]3C(=O)N(C)C)c3cc(Cl)ccc32)c(OC)c1,outcome,[1],inactive
same,outcome,[2],inactive
same,AC50,[3],0.0663 µM (active)
O=Cc1ccccc1C=O,outcome,[4],inactive
same,outcome,[5],inactive
CCN(CC)C(=S)SSC(=S)N(CC)CC,outcome,[4],inactive
Cc1nc(-c2ccc3c(c2)CCN(CCC2CCC(NC(=O)/C=C/c4ccc(F)cc4)CC2)CC3)no1 (centres undefined),outcome,[3],inactive
CCCCCCCCCCCCc1ccccc1S(=O)(=O)O,AC50,[6],9.88 µM (active)
same,AC50,[1],26.2 µM (active)
Oc1ccc2ccccc2c1,AC50,[6],36.6 µM (active)
same,AC50,[2],13.3 µM (active)
c1ccc2[nH]c(-c3cscn3)nc2c1,AC50,[6],17 µM (active)
same,outcome,[4],inactive
CCC(C)N(C)C(=O)c1cc2ccccc2c(-c2ccccc2Cl)n1 (centres undefined),outcome,[2],inactive
same,AC50,[5],9.67 µM (active)
Oc1ccc2c(c1)-c1ccccc1C2,outcome,[5],inactive
O=C(O)Cn1c(=O)n(Cc2ccc(Br)cc2F)c(=O)c2ccc(Cl)cc21,outcome,[7],inactive
Cc1cccc([N+](=O)[O-])c1C,outcome,[7],inactive
CN(C)c1ccc(C(=C2C=CC(=[N+](C)C)C=C2)c2ccc(N(C)C)cc2)cc1,AC50,[7],18.2 µM (active)
same,AC50,[2],25 µM (active)
same,AC50,[3],20.9 µM (active)
same,AC50,[5],1.89 µM (active)
COCCOC[C@H](CC1(C(=O)NC2CCC(C(=O)O)CC2)CCCC1)C(=O)Oc1ccc2c(c1)CCC2 (some centres undefined),outcome,[3],inactive
Fc1ccccc1[C@@H](F)COC1CCC(Nc2ncnc3[nH]ncc23)CC1 (some centres undefined),outcome,[1],inactive
same,AC50,[2],7.67 µM (active)
CN(C)c1ccc(N=NS(=O)(=O)O)cc1,outcome,[6],inactive
same,outcome,[1],inactive
same,AC50,[2],23.8 µM (active)
Cc1cc(CCN2CCN(c3nsc4ccccc34)CC2)cc2c1NC(=O)CC2(C)C,outcome,[6],inactive
O=C(c1ccccc1)c1ccccc1,outcome,[1],inactive
O=C(c1ccc(O)cc1O)c1ccc(O)cc1O,AC50,[6],22.2 µM (active)
same,outcome,[2],inactive
CSc1ccc(Oc2ccc(S(N)(=O)=O)cc2CN(C)C)cc1C,outcome,[7],inactive
CCCCOC(=O)c1ccc(O)cc1,outcome,[7],inactive
O=C(O)c1ccccc1C(=O)OCc1ccccc1,outcome,[7],inactive
COCC(C)OCC(C)OCC(C)O (centres undefined),outcome,[7],inactive
CCCOc1sc(C(=O)N2CCC(c3cc(CN)ccc3F)CC2)c(C)c1Br,outcome,[4],inactive
same,AC50,[3],23.2 µM (active)
same,AC50,[5],2.89 µM (active)
COc1cc(C(=O)NC2CCN(C)CC2)ccc1Nc1ncc2c(n1)N(C1CCCC1)CC(F)(F)C(=O)N2C,outcome,[6],inactive
same,outcome,[1],inactive
same,outcome,[2],inactive
same,AC50,[5],3.01 µM (active)
CCOc1ccc2c(c1)C(C)=CC(C)(C)N2,outcome,[7],inactive
